What is called Inhibition is the change of the read-out against control, counted positive when it falls.

SMILES strings stand for the structures. Results with a measured potency or affinity are listed apart.

Among the data in ChEMBL document CHEMBL4513146, “CO-ADD screening of Karazin Kharkiv National University (Ukraine) compounds” are Inhibition values, retold here.

The test system of one experiment is Klebsiella pneumoniae. The settings on record: Concentration 32 ug.mL-1;; ASSAY_TEST Inhibition of Bacterial Growth; detection method Absorption (OD600); MEDIA CAMHB; plate type 384well; NBS; CORNING #3640; time 18 hr.
In the case of `CCOc1ccccc1NC(=O)Cn1nc2c3cc(-c4ccc(OC)cc4)nn3ccn2c1=O`, the Inhibition was found to be 11.29%.

`CCOc1ccc(NC(=O)CSc2nnc3c(=O)n(-c4ccc(OCC)cc4)ccn23)cc1`: the Inhibition is on record as 13.96%.

Consider `Cc1cc(C)c(NC(=O)CSc2nnc3c4cc(-c5ccccc5)nn4ccn23)c(C)c1`, for which the Inhibition came out at 10.34%.

For `COc1cccc(Sc2nc3ccccc3n3c(=O)n(CC(=O)N4CCCc5ccccc54)nc23)c1`, the Inhibition is recorded as 2.78%.

Take `O=S(=O)(c1ccc2nncn2c1)N(Cc1ccccc1F)c1ccc2c(c1)OCCO2`: the Inhibition was 4.19%.

Turning to `COc1ccc(CCNC(=O)Cn2nc3c(N4CCOCC4)nccn3c2=O)cc1OC`, the Inhibition was determined as 17.72%.

`N#Cc1ccc(NC(=O)Cn2nc3c(Oc4ccccc4)nccn3c2=O)cc1`: the Inhibition was determined as 4.51%.

As for `COc1ccc(C(=O)CSc2nnc3c(=O)n(-c4ccc(F)cc4)ccn23)cc1`, the Inhibition was 10.95%.

In the case of `Cc1ccc(CN(c2ccc3c(c2)OCO3)S(=O)(=O)c2ccc3nnc(C)n3c2)cc1`, the Inhibition is on record as 2.15%.

In the case of `COc1ccc(NC(=O)Cn2nc3ccc(-c4ccc(C)c(C)c4)nn3c2=O)cc1OC`, the Inhibition was found to be 6.13%.

`CC(C)Cn1c(=O)c2sccc2n2c(=O)n(CC(=O)N3CCC(Cc4ccccc4)CC3)nc12`: the Inhibition is -9.43%.

With `Cc1ccc(-n2ccn3c(SCC(=O)c4c[nH]c5ccccc45)nnc3c2=O)cc1C`, the Inhibition is recorded as 9.4%.

Regarding `CCC(C)NC(=O)CSc1nnc2c(=O)n(Cc3ccc(F)cc3)ccn12` (stereo not drawn), the Inhibition came to 6.96%.

With `CSc1cccc(NC(=O)Cn2nc3c(SC4CCCCC4)nccn3c2=O)c1`, the Inhibition amounted to 1.73%.

On to `Cc1cccc(NC(=O)Cn2nc3c(SCc4ccc(Cl)cc4)nccn3c2=O)c1C`, for which the Inhibition is given as 15.65%.

For the molecule `CCc1nnc2ccc(S(=O)(=O)N(Cc3ccccc3F)c3ccc(OC)cc3)cn12`, the Inhibition came out at 7.78%.

On to `O=C(CSc1nnc2c(=O)n(-c3ccccc3)ccn12)Nc1cccc(F)c1`, for which the Inhibition is listed as 2%.

On to `Cc1c(Cl)cccc1NC(=O)Cn1nc2c(N3CCOCC3)nc3ccccc3n2c1=O`, for which the Inhibition turned out to be 9.14%.

`Cc1cccc(Sc2nc3ccccc3n3c(=O)n(CC(=O)Nc4c(C)cc(C)cc4C)nc23)c1`: the Inhibition was found to be 10.9%.

With `CCOc1ccccc1NC(=O)Cn1nc2c(N3CCN(c4ccccc4)CC3)nccn2c1=O`, the Inhibition was determined as 5.33%.

As for `NC(=O)CSc1nnc2c(=O)n(-c3ccc(F)cc3)ccn12`, the Inhibition was determined as 0.07%.

With `COc1ccccc1-n1ccn2c(SCC(=O)Nc3ccc(F)cc3F)nnc2c1=O`, the Inhibition came out at 8.27%.

On to `COc1cccc(CNC(=O)CSc2nnc3ccc(C(=O)Nc4cccc(F)c4)cn23)c1`, for which the Inhibition is reported as -3.24%.

As for `O=c1c2sccc2n2c(=O)n(Cc3ccc(Br)cc3)nc2n1Cc1cccs1`, the Inhibition is on record as -4.09%.

In another experiment the test system is Candida albicans. Conditions: Concentration 32 ug.mL-1; ASSAY_TEST Inhibition of Fungal Growth; detection method Absorption (OD530).
On to `O=C(Cn1nc2c(SCc3ccc(Cl)cc3)nccn2c1=O)Nc1ccccc1F`, for which the Inhibition came to 1.79%.

With `O=C(Cn1nc2c3cc(-c4ccc(F)cc4)nn3ccn2c1=O)NCc1ccccc1Cl`, the Inhibition was 20.13%.

As to `COc1ccc(OC)c(NC(=O)Cn2nc3ccc(-c4ccc(Cl)cc4)nn3c2=O)c1`, the Inhibition came to 0.24%.

In the case of `COc1ccc(-c2cc3c4nnc(SCC(=O)Nc5ccccc5Cl)n4ccn3n2)cc1`, the Inhibition came out at 2.61%.

As to `COc1ccc(-c2cc3c4nnc(SCC(=O)Nc5ccc(OC)c(Cl)c5)n4ccn3n2)cc1`, the Inhibition is on record as 2.5%.

With `COc1cccc(Oc2nccn3c(=O)n(CC(=O)Nc4cccc(Br)c4)nc23)c1`, the Inhibition came to 0.25%.

`O=C(Cn1nc2nc(Nc3ccc(F)cc3)ccn2c1=O)NCc1ccc(F)cc1Cl`: the Inhibition turned out to be 1.62%.

In the case of `Cc1ccc(-c2ccc3nn(Cc4cccc(Cl)c4)c(=O)n3n2)cc1C`, the Inhibition is 1.14%.

In the case of `Cc1ccc(NC(=O)Cn2nc3ccc(SC(C)(C)C)nn3c2=O)cc1C`, the Inhibition is 5.53%.

`Cn1c(=O)c2sccc2n2c(=O)n(Cc3cccc(Br)c3)nc12`: the Inhibition amounted to 10.92%.

Turning to `CCc1cccc(C)c1NC(=O)Cn1nc2ccc(SCc3ccc(Cl)cc3)nn2c1=O`, the Inhibition is 52.47%.

For `Cn1c(=O)c2ccc(C(=O)NC3CCCCC3)cc2n2c(=O)n(CC#N)nc12`, the Inhibition was determined as 1.15%.

In the case of `O=C(CSc1nc2ccccc2n2c(-c3ccccc3)nnc12)Nc1ccc(Br)cc1`, the Inhibition worked out at 10.16%.

Regarding `Cc1cccc(C)c1NC(=O)Cn1nc2c(N3CCSCC3)nc3ccccc3n2c1=O`, the Inhibition is on record as 2.93%.

As for `COc1ccc(Cn2nc3ccc(-c4ccc(Cl)cc4)nn3c2=O)cc1F`, the Inhibition is given as 0.27%.

`CCOc1ccccc1NC(=O)Cn1nc2c3cc(-c4ccc(OC)cc4)nn3ccn2c1=O`: the Inhibition is recorded as 0.88%.

Take `CCOc1ccc(NC(=O)CSc2nnc3c(=O)n(-c4ccc(OCC)cc4)ccn23)cc1`: the Inhibition stood at 2.39%.

On to `Cc1cc(C)c(NC(=O)CSc2nnc3c4cc(-c5ccccc5)nn4ccn23)c(C)c1`, for which the Inhibition amounted to 10.47%.

Consider `COc1cccc(Sc2nc3ccccc3n3c(=O)n(CC(=O)N4CCCc5ccccc54)nc23)c1`, for which the Inhibition stood at 0.71%.

With `O=S(=O)(c1ccc2nncn2c1)N(Cc1ccccc1F)c1ccc2c(c1)OCCO2`, the Inhibition is 7.13%.

`COc1ccc(CCNC(=O)Cn2nc3c(N4CCOCC4)nccn3c2=O)cc1OC`: the Inhibition was 2.21%.

As for `N#Cc1ccc(NC(=O)Cn2nc3c(Oc4ccccc4)nccn3c2=O)cc1`, the Inhibition was determined as 0.35%.

For the molecule `COc1ccc(C(=O)CSc2nnc3c(=O)n(-c4ccc(F)cc4)ccn23)cc1`, the Inhibition amounted to 4.42%.

Consider `Cc1ccc(CN(c2ccc3c(c2)OCO3)S(=O)(=O)c2ccc3nnc(C)n3c2)cc1`, for which the Inhibition was determined as 2.45%.

Consider `COc1ccc(NC(=O)Cn2nc3ccc(-c4ccc(C)c(C)c4)nn3c2=O)cc1OC`, for which the Inhibition turned out to be 32.8%.

Turning to `CC(C)Cn1c(=O)c2sccc2n2c(=O)n(CC(=O)N3CCC(Cc4ccccc4)CC3)nc12`, the Inhibition was determined as 0.45%.

As for `Cc1ccc(-n2ccn3c(SCC(=O)c4c[nH]c5ccccc45)nnc3c2=O)cc1C`, the Inhibition was determined as 3.27%.

For the molecule `CCC(C)NC(=O)CSc1nnc2c(=O)n(Cc3ccc(F)cc3)ccn12` (stereo not drawn), the Inhibition is given as 1.05%.

In the case of `CSc1cccc(NC(=O)Cn2nc3c(SC4CCCCC4)nccn3c2=O)c1`, the Inhibition is -2.6%.

`Cc1cccc(NC(=O)Cn2nc3c(SCc4ccc(Cl)cc4)nccn3c2=O)c1C`: the Inhibition was 5.99%.

Take `CCc1nnc2ccc(S(=O)(=O)N(Cc3ccccc3F)c3ccc(OC)cc3)cn12`: the Inhibition came out at 3.86%.

For `O=C(CSc1nnc2c(=O)n(-c3ccccc3)ccn12)Nc1cccc(F)c1`, the Inhibition is reported as 7.33%.

On to `Cc1c(Cl)cccc1NC(=O)Cn1nc2c(N3CCOCC3)nc3ccccc3n2c1=O`, for which the Inhibition amounted to 0.17%.

`Cc1cccc(Sc2nc3ccccc3n3c(=O)n(CC(=O)Nc4c(C)cc(C)cc4C)nc23)c1`: the Inhibition was found to be 0.56%.

For `CCOc1ccccc1NC(=O)Cn1nc2c(N3CCN(c4ccccc4)CC3)nccn2c1=O`, the Inhibition was found to be 7.24%.

For the molecule `NC(=O)CSc1nnc2c(=O)n(-c3ccc(F)cc3)ccn12`, the Inhibition was determined as 2.37%.

For `COc1ccccc1-n1ccn2c(SCC(=O)Nc3ccc(F)cc3F)nnc2c1=O`, the Inhibition was determined as 0.36%.

In the case of `COc1cccc(CNC(=O)CSc2nnc3ccc(C(=O)Nc4cccc(F)c4)cn23)c1`, the Inhibition was 0.25%.

For `O=c1c2sccc2n2c(=O)n(Cc3ccc(Br)cc3)nc2n1Cc1cccs1`, the Inhibition is 49.64%.
